Source: PubChem (National Center for Advancing Translational Sciences (NCATS))
Shown are actives, neighbours in structure and some others; about 9.5% of the full set was active somewhere.
Pf growth 48h – Primary qHTS for delayed death inhibitors of the malarial parasite plastid, 48 hour incubation; hit rate 5.9% among 310,000; P. falciparum luciferase growth in erythrocytes, 48 h; Potency, µM (highest dose often 28.7 µM), inactives show top-dose activity change, negative = inhibition, most hits filed as inhibitors; active means well fitted inhibition curve with a large enough effect; inconclusive means small, poorly fitted or top-dose-only effect, or another doubt; inactive means no such curve, though single readings can be large or run the other way; further: on the % scale 0 is the no-effect control and ±100 the full control effect
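A one-generation exposure of luciferase-tagged malaria parasites in RPMI 1640/Albumax erythrocyte culture, 37 C and 5% CO2. Inhibition is inferred from decreased luminescence after adding detection reagent.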
Pf growth 96h – Primary qHTS for delayed death inhibitors of the malarial parasite plastid, 96 hour incubation; P. falciparum luciferase reporter growth, 96 h; Potency, µM (series often up to 28.7 µM), for the others: at the highest dose activity change, negative = inhibition, actives largely listed as inhibitors; hit rate 6.9% among 320,000; active means well fitted inhibition curve with a large enough effect; inconclusive means small, poorly fitted or top-dose-only effect, or another doubt; inactive means no such curve, though single readings can be large or run the other way; further: on the % scale 0 is the no-effect control and ±100 the full control effect
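Cell-based qHTS: luciferase-tagged P. falciparum in erythrocytes (2% hematocrit, 0.05% parasitemia final) incubated with compounds for 96 hours, 37 C, 5% CO2; luciferase detection reagent then added and luminescence measured.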
NS1 inh – qHTS Assay for Inhibitors of Influenza NS1 Protein Function; AID 2326, 2010; Potency, µM (highest dose often 46.1 µM), without a hit: at the highest dose activity, positive = more growth; hit rate 0.4% among 270,000; further: actives are rising curves; nearly all actives have a fitted effect of over 50% in size
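Growth recovery, yeast-based: influenza A NS1 expressed in S. cerevisiae causes slow growth, and suppressors are detected by OD600. The parent strain without NS1 is used as positive control.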
RE007 growth inh – qHTS Assay for Inhibitors of the HIV-1 protein Vpr; hit rate 0.21% among 360,000; S. pombe RE007 Vpr strain, BacTiter-Glo ATP luminescence, 24 h; Potency, µM (titrated, usually from 92.2 µM), without a hit: at the top dose activity change, negative = less growth, actives largely listed as inhibitors; AID 651644, 2012; active means well fitted falling curve with a large enough effect; inconclusive means small, poorly fitted or top-dose-only effect; inactive means no such curve, though single readings can be large or run the other way; further: on the % scale 0 is the no-effect control and ±100 the full control effect; nearly all actives have a fitted effect of over 50% in size
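Fission yeast strain RE007, carrying one chromosomally integrated HIV-1 vpr copy, was seeded at OD 0.01 in PMG+AL medium with 23 nL pinned compound. After 24 h at 30 °C and 99% humidity, viability was read by BacTiter-Glo luminescence.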
SARS PLP yeast – qHTS of Yeast-based Assay for SARS-CoV PLP. S. cerevisiae expressing SARS-CoV PLpro, growth rescue. AID 485353, 2010. Potency, µM (series often up to 32.9 µM), inactives show top-dose activity, positive = growth rescue, hits mostly activators. hit rate 0.19% among 330,000; further: 0% is about no effect; nearly all actives have a fitted effect of over 55% in size
The depositor's hits bear a star; ? = inconclusive; / = no result shown; ! = a repeat was not active; [ ] = remark or other dose. Unless noted, the call rests on the fitted dose curve. Potency means the concentration at half of the fitted maximal effect.

SMILES | Pf growth 48h | Pf growth 96h | NS1 inh | RE007 growth inh | SARS PLP yeast
CCC(O)(CC)C(=O)NN(C(=O)Nc1csc2c1CCCC2)c1ccccc1 | 1.7µM* | 1.3µM* | 4% | 15% | 3%
CC1CCCCC1NS(=O)(=O)c1ccc(S(=O)(=O)NCc2ccncc2)cc1 (configuration not stated) | 15µM* | ? | ? | -2% | 5%
O=C(/C=C/c1cccc([N+](=O)[O-])c1)NCCSc1ccccc1 | ? | 10µM* | -4% | -10% | -30%
CC(=O)c1c(C)[nH]c(C(=O)OCC(=O)c2ccc(C)s2)c1C | 103% | 97% | / | 13% | 0%
CCOc1ccc(-c2onc(C(F)(F)F)c2-c2cscn2)c(O)c1 | 4.7µM* | / | -6% | -20% | -16%
CC(C)CCN(C(=S)Nc1cccc(F)c1)C1CCN(C(C)C)CC1 | ? | 60% | / | -8% | 0%
Cc1nn(Cc2ccc(C(=O)N3c4ccc(F)cc4CCC3C)o2)c(C)c1Br (configuration not stated) | / | 13µM* | -132% | 7% | -7%
c1ccc(-c2nc3nonc3nc2-c2ccccc2)cc1 | 12µM* | 20% | -67% | ? | -25%
CC(=O)Nc1ccc(N=NN2CCOCC2)cc1 | 17% | 39% | / | 12% | 11µM*
CCOC(=O)Nc1ccc2c(c1)N(C(=O)CCN1CCOCC1)c1ccccc1S2 | 15µM*! | ? | 5% | -11% | 0%
CCN(CC)CCNC(=O)c1ccc(NC(=O)Cc2ccccc2F)cc1 | ? | 23% | 0% | 2% | -5%
COc1ccc(NC(=O)c2ccco2)cc1NC(=O)c1c(OC)cccc1OC | -6% | 2.3µM* | 11% | 2% | 0%
Cn1c(=O)n(C)c2cc(N3CCCC3)c(NC(=O)c3cccc(F)c3)cc21 | -6% | ? | -13% | -11% | 4%
CCCCN(C(=O)CSc1nn(-c2ccc(F)cc2)c(=S)s1)c1c(N)n(CCCC)c(=O)[nH]c1=O | ? | 13µM* | / | -21% | 4%
CC(=O)Nc1ccc(Nc2nc(-c3sc(NC(C)=O)nc3C)cs2)cc1 | ? | ? | 9% | 0% | 2%
CCCCCCCSc1cc(OC)c(CCN(C)C)cc1OC | ? | 4.7µM* | 10% | -10% | -21%
S=c1[nH]nc(CSCCOc2ccc(Cl)cc2Cl)o1 | 9% | 25% | -38% | -4% | 0%
O=C(CN1C(=O)CSc2ccc(S(=O)(=O)N3CCOCC3)cc21)NCCCN1CCc2ccccc2C1 | 1% | 15% | / | -17% | -3%
O=C(c1cccs1)N(Cc1ccco1)C1CCS(=O)(=O)C1 (configuration not stated) | 28% | 5.2µM* | -4% | 18% | 7%
CCN(CC)c1ccc(C2C3CCCCC3(O)CCN2C(=O)c2cccs2)cc1 (configuration not stated) | ? | 12µM* | 6% | -12% | -5%
Cc1noc(C)c1COc1ccccc1C(=O)NNC(=O)C(C)Oc1ccccc1F (configuration not stated) | 6% | -6% | / | 8% | -6%
CCCCn1c(SCC(=O)Nc2cc(C)on2)nnc1-c1cccs1 | -16% | 19% | 0% | 28% | 2%
CCc1ccc(N(C(=O)CCC(=O)Nc2cc(C)on2)C(C(=O)NC2CCCC2)c2ccco2)cc1 (configuration not stated) | ? | ? | -7% | 3% | ?
Cc1cc(-c2nn(-c3ccccc3F)cc2CN2CCCC(O)C2)c(C)s1 (configuration not stated) | ? | ? | 1% | 4% | -3%
CC(=O)c1sc(NC(=O)COc2ccc([N+](=O)[O-])cc2)nc1C | 16% | 15µM* | 3% | -9% | 1%
SMILES | Pf growth 48h | Pf growth 96h | NS1 inh | RE007 growth inh | SARS PLP yeast
Cc1ccc(C(=O)N/N=C\c2ccc([N+](=O)[O-])o2)cn1 | 3.7µM* | 1.9µM* | -5% | -12% | -2%
COc1cc(C(CC(=O)N2CCCC2)c2c(OC)cc(OC)c3ccc(=O)oc23)cc(OC)c1OC (configuration not stated) | 13µM* | 13µM* | 0% | -15% | 1%
Cc1cc(=O)oc2c3c(cc(OCC(=O)NCC4CCC(C(=O)O)CC4)c12)OC(C)(C)CC3 (configuration not stated) | ? | ? | -8% | -20% | 3%
Cc1nc2c(N)nn(C)c2nc1C | / | / | / | -8% | /
CCOC(=O)N1CCN(C(=O)CSCC(=O)Nc2nc(-c3ccc(OC)cc3)cs2)CC1 | ? | ? | -11% | 3% | 4%
O=C(Nc1nc2cc(Cl)ccc2s1)C1CCCN(S(=O)(=O)c2cccc3cccnc23)C1 (configuration not stated) | / | 12µM* | 7% | -8% | 4%
O=[N+]([O-])c1cc(Cl)ccc1N1CCN(c2cccc(C(F)(F)F)c2)CC1 | ? | 12µM* | -6% | -7% | 5%
Cc1cc(NC(=O)CCCN2C(=O)c3cccc4cccc(c34)C2=O)no1 | 3% | ? | 0% | -10% | 0%
CN(C)CCN(C(=O)/C=C/c1cccs1)c1nc2ccc(F)cc2s1 | -23% | 10µM* | 2% | 5% | -4%
CCc1cc(SC#N)cc(C)c1N | 8.3µM* | 3.3µM* | / | 0% | 0%
COc1ccc(OC)c(C(c2nnnn2CC2CCCO2)N2CCN(C)CC2)c1 (configuration not stated) | 8% | -22% | -7% | 0% | 3%
O=C(Nc1nc2ccccc2n1CCOc1ccc(Cl)cc1)c1ccco1 | / | ? | -62% | -22% | -5%
CCOC(=O)NC1(C(F)(F)F)NC(=O)N(c2ccc(F)cc2)C1=O (configuration not stated) | 1% | 4.7µM* | 8% | -11% | -4%
N#C/C(=C\c1c(N2CCOCC2)nc2ccccn2c1=O)S(=O)(=O)c1ccccc1 | 0% | -23% | -6% | 1% | 2%
Cn1c(NCc2ccco2)nc2c1c(=O)n(Cc1ccc(Br)cc1)c(=O)n2C | 9.3µM* | / | -50% | 4% | 0%
Cc1nn(-c2ccccc2)c(C)c1-c1nnc(-c2c(C)nn(-c3ccccc3)c2C)o1 | 12µM* | ? | 2% | 13% | 2%
CNCc1ccccc1OCc1ccc(F)cc1 | -6% | 18% | 2% | -9% | 0%
COc1ccccc1N(Cc1ccccc1)S(=O)(=O)c1cccc(C(=O)Nc2ccc(C)cn2)c1 | 4.1µM* | 1.9µM* | / | 4% | 3%
COc1ccc(NC(=O)C2C3C=CC(O3)C2C(=O)NCc2cccnc2)cc1 (configuration not stated) | 25% | 10µM* | 5% | 2% | -11%
O=S(=O)(NC1CCCC1)c1ccc(F)cc1F | / | / | / | 15% | /
